Source: PubChem (several laboratories)
RTF Ca sens inh: cardiac RTF calcium desensitization; P19429+P45379; IANBD-labeled cardiac RTF, Ca2+ fluorescence; inhibition, % at 7.15 µM; 0.12% of 340,000 active; AID 493244;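 active means inhibition above the mean inhibition of all tested compounds plus 3 SD, cut at about 17% in these data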;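 further: assay run at fixed EC70 calcium of 1.6 mM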
CRFBP-R2 block: antagonists of CRF-binding protein/CRF-R2 receptor complex; HEK293 CRF-R2/CRF-BP, CRF-induced calcium fluorescence; inhibition, % at 11.8 µM; 0.59% of 350,000 active; AID 588475;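 active means inhibition of the ligand-induced calcium signal above about 50% at the single tested concentration, limit read from the data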
CRFR2-BP ag: CRF-BP/CRF-R2 complex agonism; HEK293 CRF-R2/CRF-BP, calcium dye fluorescence (FLIPR); percent of saturating CRF peptide response; activation, % at 13.2 µM; 0.46% of 350,000 active; AID 588473;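 active means activation of at least 50%, plus an integration ratio under a set limit after plate pattern correction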;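 further: plate controls were neutral control wells without compound for no effect and CRF at EC100 for full effect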
cardiac RTF act: cardiac RTF calcium sensitization | activation, % at 7.2 µM | P19429+P45379 | IANBD-labeled TnC RTF fluorescence at EC20 calcium; 0% EC20 calcium, 100% full calcium | 0.24% of 340,000 active;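 active means activation above the mean over all tested compounds plus 3 SD, cut at about 30% in these data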;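 further: rise in fluorescence read as greater calcium sensitivity of cardiac thin filaments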
Myeloid diff 2: promotes myeloid progenitor differentiation. 1% of 360,000 active. calls only at 10 µM. ER-HoxA9 myeloid progenitors, lysozyme-GFP differentiation, flow cytometry;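 active means normalized GFP-positive differentiation at or above the plate's own cutoff, the solvent-only control mean plus 3 SD; inconclusive means no clear call, values can overlap the other calls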;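 further: cells exposed to compound for four days before flow analysis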
Active calls of the source: *; i = inactive; ? = inconclusive; nt = no result given; + = active, no number. Most compounds without a hit are left out; they make up all but 2.2% or so of the library.

SMILES	RTF Ca sens inh	CRFBP-R2 block	CRFR2-BP ag	cardiac RTF act	Myeloid diff 2
CC(C)(C)OC(=O)N1CCCC1C(=O)O (stereo not drawn)	-9	0	8	3	i
COc1ccc(Cc2nnc(Cl)c3ccccc23)cc1OC	-2	23	1	-2	i
CCCSc1ncnc2[nH]ncc12	2	-26	0	-4	i
CCCCc1nc(NCCO)c(C#N)c2c1CCCC2	5	-17	-1	-5	i
CC1CCCN(S(=O)(=O)c2ccc(C(=O)Nc3nnc(-c4ccccc4Cl)o3)cc2)C1 (stereo not drawn)	5	-29	48	-6	+
CCN1C(c2ccccc2)C(C)C(=O)C(C)C1c1ccccc1 (stereo not drawn)	2	57*	1	5	i
C=CCn1c(C)c(/C=C/c2cc[n+](C)cc2)c2ccccc21	-149	-68	36	114*	+
C=CCn1cc(/C=C/c2cc[n+](C)cc2)c2ccccc21	-220	-45	77*	170*	?
COc1cccc(Nc2nc(C(N)Cc3ccc(F)cc3)cs2)n1 (stereo not drawn)	nt	nt	nt	nt	+
CCN1CC=C2C(C#N)=C(N)C(C#N)(C#N)C(CCc3ccccc3)C2C1 (stereo not drawn)	-41	-23	57*	35*	i
Cc1cccc(C)c1NC(=O)c1sccc1SCc1cccc(C(F)(F)F)c1	8	71*	12	-8	i
CCOc1ccccc1NC(=O)Cn1c(=O)c2ccccc2n(CC)c1=O	-1	-29	-2	-3	i
COc1cc(OC)c2c(-c3cccc(-c4ccc(CO)cc4)c3)cc(=O)oc2c1	-9	-18	0	0	?
CC(C)n1cnc2c(N(C)c3ccccc3)nc(N(CCN(C)C)Cc3ccccc3)nc21	-13	-18	2	-1	+
O=C(Nc1ccnn1C1CCN(C(=O)c2cccnc2)CC1)c1cccc(F)c1	nt	2	-1	nt	i
COc1ccc(C(=O)CSc2nnn(-c3cccc(NC(C)=O)c3)n2)cc1	nt	-53	69*	nt	i
N#CCc1ccc(NS(=O)(=O)c2cccs2)cc1	-2	112*	0	-4	i
N#C/C(=C/c1ccc(N2CCOCC2)o1)c1nc2ccccc2[nH]1	-195	-99	128*	244*	i
CCCNC(=O)Cn1c(=O)/c(=C/c2ccc(-c3cccc([N+](=O)[O-])c3)o2)s/c1=C\C(=O)C(C)(C)C	-11	-51	32	2	+
O=C(NC(c1ccc(F)cc1)c1ccc2ccccc2n1)C1CCN(CCOc2ccc(F)cc2)CC1 (stereo not drawn)	nt	nt	nt	nt	+
CCOC(=O)c1cc([N+](=O)[O-])c([N+](=O)[O-])cc1NC(C)=O	1	51*	-3	4	?
Cn1c(/C(C#N)=C/c2ccc(O)cc2)nc2ccccc21	0	3	1	1	i
N#Cc1c(-c2ccc(F)cc2)cc(-c2ccccc2)nc1SCC(=O)NCC(=O)O	-5	-11	62*	2	i
Cc1cccc(OCC(=O)NC(=S)Nc2ccc(S(=O)(=O)NC3CCCCC3)cc2)c1	-2	-24	5	-7	i
CCCCCn1c(=N)c(S(=O)(=O)c2ccc(Br)cc2)cc2c(=O)n3cccc(C)c3nc21	-7	-26	19	2	i
SMILES	RTF Ca sens inh	CRFBP-R2 block	CRFR2-BP ag	cardiac RTF act	Myeloid diff 2
CC1=CC(C)(C)N2C(=O)C3(C(C#N)=C(N)Oc4cc(O)ccc43)c3c(C)c(C)cc1c32 (stereo not drawn)	8	66*	-1	-3	i
CN(C)c1ccc(C(=N)Cc2ccc3ccccc3n2)cc1	nt	1	3	nt	+
COCCn1cnc2c(c1=O)c1nc3ccccc3nc1n2/N=C/c1cccc(OC)c1	7	57*	-1	-1	i
CCN(CC)c1ncnc2c1ncn2[C@H]1CN(Cc2cc(OC)c(OC)c(OC)c2)C[C@@H](CO)O1	nt	nt	nt	nt	i
CC(C)c1ccc(NC2CCCN(C(=O)CCN3CCCC3=O)C2)cc1 (stereo not drawn)	2	2	-1	-4	+
Cc1ccc(Nc2nc3c(s2)CCC3)c(C)c1	-1	-4	-1	-5	i
CCCCc1ccc(NC=C2C(=O)OC3(CCCCC3)OC2=O)cc1	5	-204	145*	-5	i
